# PubChem BioAssay (EPA / NIEHS)
# Inconclusive results are not listed. Active and inactive are the calls of the source. The calls were made as follows: active = hit-call score of the fitted dose curve at least 0.9, where 1 is the maximum; inconclusive = response in the unintended direction; inactive = score below 0.9.
# Legend:
# [1] = molecular target: human Histamine 1 Receptor (H1), HRH1 (gene 3269) (UniProt P35367); experiment: NVS_GPCR_hH1: NovaScreen (NVS) G Protein-Coupled Receptor Assay for human Histamine 1 Receptor (H1) (AID 2283268)
# Chain of human Histamine 1 Receptor (H1), HRH1 (gene 3269) (P35367 whole entry, looked up): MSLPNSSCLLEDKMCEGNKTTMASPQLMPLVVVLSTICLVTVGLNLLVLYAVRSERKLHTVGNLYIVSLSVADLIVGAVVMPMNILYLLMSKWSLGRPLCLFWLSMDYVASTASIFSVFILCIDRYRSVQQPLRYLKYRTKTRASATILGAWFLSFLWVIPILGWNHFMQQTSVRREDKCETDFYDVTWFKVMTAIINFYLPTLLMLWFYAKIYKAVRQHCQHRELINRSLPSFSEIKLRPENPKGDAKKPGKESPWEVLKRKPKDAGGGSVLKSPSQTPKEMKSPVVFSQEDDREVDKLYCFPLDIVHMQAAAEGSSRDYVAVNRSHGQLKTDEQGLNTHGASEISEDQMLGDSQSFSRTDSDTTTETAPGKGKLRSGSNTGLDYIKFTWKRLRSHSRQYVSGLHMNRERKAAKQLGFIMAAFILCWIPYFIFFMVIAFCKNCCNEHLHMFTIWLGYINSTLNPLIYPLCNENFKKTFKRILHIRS
# In short: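 Cell-free radioligand displacement at human H1 receptor, 1 h, filter scintillation counting; primary screen 25 uM in duplicate, hits in concentration series; loss of binding fitted vs DMSO.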
# [2] = molecular target: human Opioid Receptor Delta 1 (Opiate D1), OPRD1 (gene 4985) (UniProt P41143); experiment: NVS_GPCR_hOpiate_D1: NovaScreen (NVS) G Protein-Coupled Receptor Assay for human Opioid Receptor Delta 1 (Opiate D1) (AID 2283280)
# Chain of human Opioid Receptor Delta 1 (Opiate D1), OPRD1 (gene 4985) (P41143 whole entry, looked up): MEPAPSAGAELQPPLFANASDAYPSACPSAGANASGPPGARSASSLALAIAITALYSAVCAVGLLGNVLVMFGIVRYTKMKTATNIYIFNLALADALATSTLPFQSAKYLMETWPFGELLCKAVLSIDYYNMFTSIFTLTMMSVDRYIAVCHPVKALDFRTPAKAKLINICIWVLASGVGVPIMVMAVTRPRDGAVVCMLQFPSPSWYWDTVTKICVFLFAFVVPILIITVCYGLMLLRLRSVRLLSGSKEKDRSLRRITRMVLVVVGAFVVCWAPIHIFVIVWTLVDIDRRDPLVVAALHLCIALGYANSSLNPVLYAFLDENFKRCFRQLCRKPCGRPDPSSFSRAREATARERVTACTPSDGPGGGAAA
# In short: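 Radioligand displacement on membranes from CHO cells expressing the receptor, read by filter scintillation counting 1 h after dosing. Duplicate single-point screen at 25 uM, then concentration series for actives; loss of signal versus DMSO.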
# [3] = molecular target: human Opioid Receptor Mu (Opiate Mu), OPRM1 (gene 4988) (UniProt P35372); experiment: NVS_GPCR_hOpiate_mu: NovaScreen (NVS) G Protein-Coupled Receptor Assay for human Opioid Receptor Mu (Opiate Mu) (AID 2283290);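 also: hits lower bound tracer signal versus DMSO meaning displacement of the ligand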
# Chain of human Opioid Receptor Mu (Opiate Mu), OPRM1 (gene 4988) (P35372 whole entry, looked up): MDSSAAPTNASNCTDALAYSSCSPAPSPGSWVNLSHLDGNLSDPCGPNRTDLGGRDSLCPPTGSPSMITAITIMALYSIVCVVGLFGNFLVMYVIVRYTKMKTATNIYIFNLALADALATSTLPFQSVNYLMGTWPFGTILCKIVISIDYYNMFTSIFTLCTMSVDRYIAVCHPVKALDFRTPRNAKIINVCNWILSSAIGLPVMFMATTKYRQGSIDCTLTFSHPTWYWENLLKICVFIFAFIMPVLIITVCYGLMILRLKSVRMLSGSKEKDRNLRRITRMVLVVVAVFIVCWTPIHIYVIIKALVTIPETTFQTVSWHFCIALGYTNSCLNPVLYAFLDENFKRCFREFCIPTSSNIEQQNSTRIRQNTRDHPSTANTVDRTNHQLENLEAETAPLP
# In short: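 Cell-free radioligand binding to membranes from CHO cells expressing the receptor; bound tracer measured by filter-based scintillation counting 2.5 hours after dosing. Loss of signal versus DMSO baseline reflects displacement; primary screen at 25 uM in duplicate, actives followed up in concentration series.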
# [4] = tested on: rat Adrenergic, Alpha 1B Receptor (Adra1B), gene 24173; experiment: NVS_GPCR_rAdra1B: NovaScreen (NVS) G Protein-Coupled Receptor Assay for rat Adrenergic, Alpha 1B Receptor (Adra1B) (AID 2283297)
# In short: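 Rat liver membranes, radioligand displacement with filter-based scintillation detection, 1 h incubation. Primary screen in duplicate at 25 uM; actives retested in concentration series; activity relative to DMSO.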
# [5] = molecular target: D(1A) dopamine receptor (Homo sapiens) (UniProt P21728); experiment: NVS_GPCR_hDRD1: NovaScreen (NVS) G Protein-Coupled Receptor Assay for human Dopamine Receptor D1 (DRD1) (AID 2283269)
# Chain of D(1A) dopamine receptor (Homo sapiens) (P21728 whole entry, looked up): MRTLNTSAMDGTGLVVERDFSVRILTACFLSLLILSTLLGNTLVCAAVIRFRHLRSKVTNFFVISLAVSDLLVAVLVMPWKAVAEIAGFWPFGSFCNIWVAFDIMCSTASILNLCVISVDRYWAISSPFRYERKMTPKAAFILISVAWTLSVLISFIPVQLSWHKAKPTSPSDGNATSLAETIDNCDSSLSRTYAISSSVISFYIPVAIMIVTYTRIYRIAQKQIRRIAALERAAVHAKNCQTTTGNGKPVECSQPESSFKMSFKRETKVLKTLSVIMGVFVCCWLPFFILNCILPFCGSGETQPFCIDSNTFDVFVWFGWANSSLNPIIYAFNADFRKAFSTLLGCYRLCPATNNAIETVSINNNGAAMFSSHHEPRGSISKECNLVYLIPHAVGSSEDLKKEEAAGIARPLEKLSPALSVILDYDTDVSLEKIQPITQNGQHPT
# In short: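 Cell-free radioligand binding to human DRD1 from HEK293 membranes, read 1 h after dosing by filter-based scintillation counting. Loss of signal versus DMSO baseline marks displacement. Primary screen at 25 uM single concentration in duplicate; actives followed up in concentration series.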
# [6] = molecular target: human Thromboxane A2 Receptor (TXA2), TBXA2R (gene 6915) (UniProt P21731); experiment: NVS_GPCR_hTXA2: NovaScreen (NVS) G Protein-Coupled Receptor Assay for human Thromboxane A2 Receptor (TXA2) (AID 2283282);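 also: actives reduce bound radioligand signal relative to DMSO baseline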
# Chain of human Thromboxane A2 Receptor (TXA2), TBXA2R (gene 6915) (P21731 whole entry, looked up): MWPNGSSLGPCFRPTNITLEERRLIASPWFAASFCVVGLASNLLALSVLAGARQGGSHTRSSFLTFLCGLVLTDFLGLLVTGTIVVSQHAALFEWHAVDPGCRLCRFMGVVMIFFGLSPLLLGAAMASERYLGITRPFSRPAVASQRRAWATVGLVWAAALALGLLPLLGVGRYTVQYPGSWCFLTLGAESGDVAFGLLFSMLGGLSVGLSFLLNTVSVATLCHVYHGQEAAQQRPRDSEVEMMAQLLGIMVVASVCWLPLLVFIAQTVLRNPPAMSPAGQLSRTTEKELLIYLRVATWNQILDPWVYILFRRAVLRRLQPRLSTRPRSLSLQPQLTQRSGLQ
# In short: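 Cell-free radioligand binding with human platelet-derived receptor; 1 h after dosing, filter-based scintillation counting, loss of signal vs DMSO. Primary screen in duplicate at 25 uM.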
# [7] = molecular target: human Neurokinin, NK2 Receptor, TACR2 (gene 6865) (UniProt P21452); experiment: NVS_GPCR_hNK2: NovaScreen (NVS) G Protein-Coupled Receptor Assay for human Neurokinin, NK2 Receptor (AID 2283278);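 also: actives reduce bound radioligand signal relative to DMSO baseline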
# Chain of human Neurokinin, NK2 Receptor, TACR2 (gene 6865) (P21452 whole entry, looked up): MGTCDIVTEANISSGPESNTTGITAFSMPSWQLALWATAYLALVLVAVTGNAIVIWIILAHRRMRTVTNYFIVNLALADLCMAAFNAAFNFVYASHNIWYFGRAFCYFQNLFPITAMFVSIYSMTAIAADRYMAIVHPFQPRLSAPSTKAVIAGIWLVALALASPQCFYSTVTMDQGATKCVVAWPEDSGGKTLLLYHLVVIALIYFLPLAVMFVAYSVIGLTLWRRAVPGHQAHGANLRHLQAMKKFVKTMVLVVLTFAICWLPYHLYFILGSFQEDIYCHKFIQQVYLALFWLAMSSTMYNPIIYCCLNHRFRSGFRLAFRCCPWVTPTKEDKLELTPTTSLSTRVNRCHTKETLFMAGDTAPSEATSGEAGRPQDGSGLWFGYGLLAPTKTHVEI
# In short: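 CHO-derived membrane protein, radioligand displacement, filter scintillation read at 4 h post-dose. Single-point 25 uM in duplicate, then concentration series for actives; DMSO as negative control.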
# [8] = tested on: 5-hydroxytryptamine receptor 2C (pig); experiment: NVS_GPCR_p5HT2C: NovaScreen (NVS) G Protein-Coupled Receptor Assay for pig Serotonin, 5-Hydroxytryptamine Receptor 2C (5HT2C) (AID 2283288)
# In short: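 Pig choroid plexus membranes; radioligand competitive binding, filter-based scintillation counting, read 1 h after dosing. Primary screen in duplicate at 25 uM; actives then run as concentration series; loss of signal versus DMSO baseline.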
# [9] = molecular target: rat Adrenergic, Alpha 1, Non-selective Receptor (Adra1), Adra1a (gene 29412) (UniProt P43140); experiment: NVS_GPCR_rAdra1_NonSelective: NovaScreen (NVS) G Protein-Coupled Receptor Assay for rat Adrenergic, Alpha 1, Non-selective Receptor (Adra1) (AID 2283289)
# Chain of rat Adrenergic, Alpha 1, Non-selective Receptor (Adra1), Adra1a (gene 29412) (P43140 whole entry, looked up): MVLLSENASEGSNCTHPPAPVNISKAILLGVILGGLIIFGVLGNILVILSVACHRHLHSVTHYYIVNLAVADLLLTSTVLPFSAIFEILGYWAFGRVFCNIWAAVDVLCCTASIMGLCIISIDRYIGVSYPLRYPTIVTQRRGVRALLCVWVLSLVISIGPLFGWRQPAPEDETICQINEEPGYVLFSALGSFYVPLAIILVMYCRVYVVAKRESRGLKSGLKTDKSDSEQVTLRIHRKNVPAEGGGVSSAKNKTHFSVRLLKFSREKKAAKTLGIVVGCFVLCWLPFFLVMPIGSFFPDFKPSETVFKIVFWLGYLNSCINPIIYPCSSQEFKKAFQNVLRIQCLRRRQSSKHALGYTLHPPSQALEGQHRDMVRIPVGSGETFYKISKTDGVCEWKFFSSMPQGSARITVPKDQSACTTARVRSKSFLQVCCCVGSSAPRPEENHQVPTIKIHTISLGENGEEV
# In short: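 Rat forebrain membranes; radioligand displacement read by filter-based scintillation counting 1 h after dosing. Primary screen in duplicate at 25 uM; hits (e.g. ≥30% inhibition) rerun as concentration–response to 50 uM max. Fitted versus DMSO.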
# [10] = molecular target: human Neuropeptide Receptor Y1 (NPY1), NPY1R (gene 4886) (UniProt P25929); experiment: NVS_GPCR_hNPY1: NovaScreen (NVS) G Protein-Coupled Receptor Assay for human Neuropeptide Receptor Y1 (NPY1) (AID 2283276)
# Chain of human Neuropeptide Receptor Y1 (NPY1), NPY1R (gene 4886) (P25929 whole entry, looked up): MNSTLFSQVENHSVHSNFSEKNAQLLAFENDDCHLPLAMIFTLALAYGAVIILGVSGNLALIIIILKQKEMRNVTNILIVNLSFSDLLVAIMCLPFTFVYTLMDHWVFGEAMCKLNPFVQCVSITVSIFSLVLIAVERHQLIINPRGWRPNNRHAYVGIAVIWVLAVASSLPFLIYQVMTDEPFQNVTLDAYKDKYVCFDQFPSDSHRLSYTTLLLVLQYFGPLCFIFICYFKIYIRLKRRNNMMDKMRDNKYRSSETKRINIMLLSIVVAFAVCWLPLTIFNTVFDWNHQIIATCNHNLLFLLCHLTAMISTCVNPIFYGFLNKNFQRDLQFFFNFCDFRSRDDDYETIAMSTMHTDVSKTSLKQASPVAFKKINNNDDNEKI
# In short: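 Cell-free radioligand binding using receptor extracted from SK-N-MC cells, 1 h incubation, filter-based scintillation counting. Primary screen single concentration 25 uM in duplicate; actives followed in concentration series. Loss of bound signal scored versus DMSO.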
# [11] = tested on: guinea pig Atrionatriuretic Peptide Receptor A (ANPA), gene 100135578; experiment: NVS_GPCR_gANPA: NovaScreen (NVS) G Protein-Coupled Receptor Assay for guinea pig Atrionatriuretic Peptide Receptor A (ANPA) (AID 2283291)
# In short: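 Radioligand binding to guinea pig cerebellar membranes was measured after 1 h by filter-based scintillation counting. Chemicals were tested in duplicate at 25 uM, with hits run in concentration-response to a maximum of 50 uM. Binding loss was fitted against DMSO.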
# [12] = molecular target: Muscarinic acetylcholine receptor M1 (Homo sapiens) (UniProt P11229); experiment: NVS_GPCR_hM1: NovaScreen (NVS) G Protein-Coupled Receptor Assay for human Muscarinic, M1 Receptor (AID 2283270)
# Chain of Muscarinic acetylcholine receptor M1 (Homo sapiens) (P11229 whole entry, looked up): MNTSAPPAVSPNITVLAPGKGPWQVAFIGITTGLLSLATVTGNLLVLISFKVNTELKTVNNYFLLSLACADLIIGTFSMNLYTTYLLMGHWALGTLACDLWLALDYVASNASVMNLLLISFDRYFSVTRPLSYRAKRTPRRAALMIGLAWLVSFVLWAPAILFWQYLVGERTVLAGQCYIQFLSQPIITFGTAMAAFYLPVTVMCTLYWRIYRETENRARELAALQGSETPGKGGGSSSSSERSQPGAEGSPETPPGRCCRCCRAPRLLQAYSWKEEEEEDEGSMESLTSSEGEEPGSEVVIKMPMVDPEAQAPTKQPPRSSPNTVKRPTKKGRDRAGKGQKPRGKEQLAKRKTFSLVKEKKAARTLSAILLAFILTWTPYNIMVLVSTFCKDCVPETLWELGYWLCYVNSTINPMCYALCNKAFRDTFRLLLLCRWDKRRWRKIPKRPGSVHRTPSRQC
# In short: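 Cell-free radioligand displacement using membrane protein extracted from CHO cells, read by filter-based scintillation counting 1 h after dosing. Loss of bound signal fitted versus DMSO; primary screen single concentration 25 uM in duplicate, actives followed by concentration series.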
# [13] = molecular target: human Orphanin, Opioid Related Nociceptin Receptor 1 (ORL1), OPRL1 (gene 4987) (UniProt P41146); experiment: NVS_GPCR_hORL1: NovaScreen (NVS) G Protein-Coupled Receptor Assay for human Orphanin, Opioid Related Nociceptin Receptor 1 (ORL1) (AID 2283283)
# Chain of human Orphanin, Opioid Related Nociceptin Receptor 1 (ORL1), OPRL1 (gene 4987) (P41146 whole entry, looked up): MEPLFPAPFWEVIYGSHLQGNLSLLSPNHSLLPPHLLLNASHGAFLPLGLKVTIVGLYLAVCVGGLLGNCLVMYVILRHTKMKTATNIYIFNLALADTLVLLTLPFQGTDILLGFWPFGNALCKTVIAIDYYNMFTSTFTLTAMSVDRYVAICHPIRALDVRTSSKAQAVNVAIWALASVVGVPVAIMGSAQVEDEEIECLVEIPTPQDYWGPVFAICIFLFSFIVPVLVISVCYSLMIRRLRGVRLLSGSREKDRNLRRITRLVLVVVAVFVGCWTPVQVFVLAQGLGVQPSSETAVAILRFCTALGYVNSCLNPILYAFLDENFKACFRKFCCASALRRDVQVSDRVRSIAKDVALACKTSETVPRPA
# In short: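 Filter-based radioligand displacement with receptor extracted from HEK293 cells, read 1 hour after dosing by scintillation counting. Duplicate single-point screen at 25 uM; qualifying chemicals then run in concentration-response to 50 uM, analysed relative to DMSO.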
# [14] = molecular target: Neuropeptide Y receptor type 2 (Homo sapiens) (UniProt P49146); experiment: NVS_GPCR_hNPY2: NovaScreen (NVS) G Protein-Coupled Receptor Assay for human Neuropeptide Receptor Y2 (NPY2) (AID 2283277)
# Chain of Neuropeptide Y receptor type 2 (Homo sapiens) (P49146 whole entry, looked up): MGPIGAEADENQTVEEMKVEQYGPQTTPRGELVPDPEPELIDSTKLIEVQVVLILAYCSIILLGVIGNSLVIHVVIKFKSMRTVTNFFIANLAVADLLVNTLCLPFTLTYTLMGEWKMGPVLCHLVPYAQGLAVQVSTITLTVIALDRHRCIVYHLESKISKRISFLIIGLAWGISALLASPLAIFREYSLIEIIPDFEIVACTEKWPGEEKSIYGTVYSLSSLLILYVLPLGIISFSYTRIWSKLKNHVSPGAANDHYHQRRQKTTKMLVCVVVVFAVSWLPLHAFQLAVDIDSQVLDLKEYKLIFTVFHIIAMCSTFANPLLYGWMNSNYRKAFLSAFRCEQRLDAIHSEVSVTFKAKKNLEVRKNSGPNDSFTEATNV
# In short: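 Radioligand binding on membranes extracted from SK-N-MC cells, cell-free, read 1 h after dosing by filter-based scintillation counting. Loss of signal vs DMSO. Primary screen in duplicate at 25 uM; actives followed up in concentration-response up to 50 uM.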
# [15] = molecular target: human Purinergic Receptor P2Y, P2RY1 (gene 5028) (UniProt P47900); experiment: NVS_GPCR_hPY2: NovaScreen (NVS) G Protein-Coupled Receptor Assay for human Purinergic Receptor P2Y (AID 2283281)
# Chain of human Purinergic Receptor P2Y, P2RY1 (gene 5028) (P47900 whole entry, looked up): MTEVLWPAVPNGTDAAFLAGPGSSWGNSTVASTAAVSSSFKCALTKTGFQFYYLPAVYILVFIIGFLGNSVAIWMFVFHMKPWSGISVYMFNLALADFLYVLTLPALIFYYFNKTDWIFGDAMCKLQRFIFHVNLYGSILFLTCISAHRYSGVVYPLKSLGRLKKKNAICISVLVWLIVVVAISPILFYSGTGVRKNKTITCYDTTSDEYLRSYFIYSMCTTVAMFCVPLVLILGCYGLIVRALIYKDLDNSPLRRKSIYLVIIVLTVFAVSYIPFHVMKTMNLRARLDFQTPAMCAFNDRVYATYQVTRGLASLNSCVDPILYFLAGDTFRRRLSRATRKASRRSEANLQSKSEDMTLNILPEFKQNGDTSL
# In short: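 Cell-free radioligand binding using U937-derived protein, 1 h after dosing, filter-based scintillation counting. Screened in duplicate at 25 uM; actives rerun as concentration-response up to 50 uM; loss of signal versus DMSO.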
smiles,measurement,setting,value
CCCCN(CCCC)SN(C)C(=O)Oc1cccc2c1OC(C)(C)C2,outcome,[1],inactive
same,outcome,[2],inactive
same,outcome,[3],inactive
same,outcome,[4],inactive
N#Cc1c(-c2ccc(Cl)cc2)[nH]c(C(F)(F)F)c1Br,outcome,[5],inactive
same,AC50,[6],4.66 µM (active)
same,outcome,[3],inactive
Nc1ccc([N+](=O)[O-])cc1Cl,outcome,[5],inactive
CC(C)(C)c1ccccc1OP(=O)(Oc1ccccc1)Oc1ccccc1,AC50,[7],17.2 µM (active)
c1ccc2c(c1)Nc1ccccc1S2,outcome,[8],inactive
same,outcome,[9],inactive
CCOP(=S)(OCC)SCS(=O)(=O)CC,outcome,[3],inactive
ClC(Cl)c1ccccc1,AC50,[10],5.17 µM (active)
CCOP(=S)(OCC)SCSc1ccc(Cl)cc1,outcome,[7],inactive
Cn1[nH]nnc1=S,outcome,[7],inactive
CCCN(CCC)c1c([N+](=O)[O-])cc(C(C)C)cc1[N+](=O)[O-],outcome,[3],inactive
ClC1=C(Cl)C2(Cl)C3C(Cl)C(Cl)CC3C1(Cl)C2(Cl)Cl (stereo not given),outcome,[2],inactive
CC(Cc1ccc(OCC(=O)O)cc1)NCC(O)c1csc(C(F)(F)F)n1 (stereo not given),outcome,[11],inactive
CCCCCCCc1ccc(O)cc1,outcome,[7],inactive
CC1(C)CN=C(NN=C(/C=C/c2ccc(C(F)(F)F)cc2)/C=C/c2ccc(C(F)(F)F)cc2)NC1,AC50,[12],19.6 µM (active)
same,AC50,[13],37.2 µM (active)
same,AC50,[3],6.5 µM (active)
Nc1ccc(Cl)cc1,outcome,[14],inactive
O=c1ssc(Cl)c1Cl,AC50,[5],1.21 µM (active)
same,outcome,[15],inactive
same,AC50,[3],0.885 µM (active)
CCOP(=S)(OCC)SCn1nnc2ccccc2c1=O,outcome,[7],inactive
Nc1ccc2ccccc2c1,outcome,[3],inactive
C/C(=N\NC(=O)Nc1cc(F)cc(F)c1)c1ncccc1C(=O)O,outcome,[6],inactive
CC(=O)c1ccc(-c2ccccc2)cc1,outcome,[6],inactive
